Experimental data reported in the supplement of paper PMC6555819.

What was measured:
Assay in all cases: PBM binding z-score (relative to random genomic background probes); higher = stronger binding; sequences stand for … in GC…GCGATTGACAGCGTAGAATGAAGG
[1] = tested on: FXR:RXRa (NR concentration 270 nM, RXRa partner concentration 90 nM)
How it was run: (§1)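 Random background probes are the reference for binding z-scores. These scores derive from regression-normalized fluorescence on custom Agilent 4×180K protein-binding microarrays incubated 1 h with ligand-free nuclear receptor dimers. Binding was detected with antibodies against each partner (one per run).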

[2] = tested on: LXRa:RXRa (NR concentration 270 nM, RXRa partner concentration 90 nM)
How it was run: as §1

[3] = tested on: LXRa homodimer (NR concentration 270 nM)
How it was run: as §1

[4] = tested on: LXRb:RXRa (NR concentration 270 nM, RXRa partner concentration 90 nM)
How it was run: as §1

[5] = tested on: LXRb homodimer (NR concentration 270 nM)
How it was run: as §1

[6] = tested on: PPARa:RXRa (NR concentration 270 nM, RXRa partner concentration 90 nM)
How it was run: as §1

[7] = tested on: PPARg:RXRa (NR concentration 180 nM, RXRa partner concentration 90 nM)
How it was run: as §1

[8] = tested on: PPARg:RXRa 270nM:90nM, anti-RXR (NR concentration 270 nM, RXRa partner concentration 90 nM)
How it was run: as §1

[9] = tested on: PPARg:RXRa 30nM:10nM, anti-RXR (NR concentration 30 nM, RXRa partner concentration 10 nM)
How it was run: as §1

[10] = tested on: PPARg:RXRa 90nM:30nM, anti-RXR (NR concentration 90 nM, RXRa partner concentration 30 nM)
How it was run: as §1

| Sequence | PBM binding z-score [1] | PBM binding z-score [2] | PBM binding z-score [3] | PBM binding z-score [4] | PBM binding z-score [5] | PBM binding z-score [6] | PBM binding z-score [7] | PBM binding z-score [8] | PBM binding z-score [9] | PBM binding z-score [10] |
| --- | --- | --- | --- | --- | --- | --- | --- | --- | --- | --- |
| TCTTCTAGGTCAACGATGGTCAGCTAATCTGCTA | 4 | 3.57 | 0.955 | 2.54 | 2.65 | 4.34 | 6.09 | 5.82 | 5.08 | 5.64 |
| AATACAGGGTCATCGTAGGCTAGAGTACGCACAG | 7.1 | 6.2 | 2.25 | 4.59 | 1.4 | 6 | 6.55 | 5.9 | 2.52 | 4.76 |
| TAGCCTAGGTCATGGGCCAGAATACCACGCGAAC | 4.31 | 3.48 | 0.271 | 2.33 | -0.281 | 4.2 | 3.64 | 3.63 | 0.806 | 2.68 |
| ATCTCTAGGTAAAGGTAGTTCAGTGAATGCAAAT | 0.462 | 2.47 | 0.775 | 0.88 | 0.769 | 1.08 | 0.966 | 2.17 | 0.811 | 1.4 |
| ACTAGCAGGCCAAGTTTGGGTGACTCAAACAAAG | -0.397 | -0.73 | -0.818 | -0.554 | -0.715 | -0.036 | -0.341 | -0.319 | -0.347 | -0.213 |
| TCATATAGGTAAACAGGTGAAACTCCGTAAGTTA | 0.937 | 1.06 | 0.143 | 0.976 | -0.264 | 2.64 | 2.96 | 3.47 | 4.07 | 3.7 |
| CAATCTAGGTCAAGGTCAAAGTCGGTTTGTGCCA | 6.74 | 5.74 | 4.27 | 4.52 | 1.81 | 6.18 | 9.73 | 8.06 | 6.64 | 8.19 |
| TATACAGGGTCAAAGGCCTGAGTACGAATGTCGA | 7.13 | 6.36 | 2.31 | 4.5 | 2.28 | 5.81 | 6.92 | 6.47 | 3.45 | 5.74 |
| CGTCCAATGTCAAAGGTCAGTGAAGAGATGACGG | 4.62 | 4.48 | 1.56 | 3.64 | 0.773 | 5.18 | 6.67 | 6.88 | 4.57 | 6.96 |
| CAAACTAGGTCACGAAAGGTGAAAGTCGAATGAC | 5.43 | 5.63 | 0.891 | 4.24 | 0.569 | 6.05 | 9.57 | 7.7 | 6.24 | 7.8 |
| TCTTGTAGATCAAGCAGGTTAAGAAGGCCTGAGT | 0.0541 | 0.0936 | -0.218 | 0.226 | -0.745 | 0.84 | -0.304 | 1.15 | 2.45 | 1.9 |
| CCTGCTGGGTCAATGGTCAGCTAAAGCAGCTCGC | 2.08 | 1.41 | -0.526 | 1.11 | -0.873 | 2.95 | 3.53 | 4.63 | 1.83 | 3.72 |
| CTCGAAAGATCGTGCTCAGGTGAGTATACCAAAC | -0.102 | -0.388 | -0.396 | -0.276 | -0.402 | -0.384 | -0.161 | -0.399 | -0.236 | -0.424 |
| ACTTTCGGGTCAACGAGGTTATAGCACGCGTATA | 6.38 | 5.02 | 0.999 | 4.56 | 1.45 | 5.52 | 4.94 | 5.18 | 2.34 | 4.34 |
| TAGGCTAGGTCATTCAGGGGCCAGTATAGAAAGC | 5.03 | 3.64 | 0.726 | 2.79 | 1.32 | 3.63 | 2.37 | 2.47 | 0.608 | 1.64 |
| AGAATGAGGTTACCAAGGATCAGGGAAACGCTTG | 1.77 | 4.49 | -0.144 | 2.06 | -0.102 | 3.69 | 2.58 | 2.47 | 1.09 | 1.97 |
| TCTCGGAGGACACGAAAGGTCAGAGTTCGACATC | 3.3 | 4.16 | 4.17 | 3.5 | 0.134 | 3.71 | 1.72 | 3.4 | 2.89 | 3.12 |
| AATACAGGGTCATCGTAGGACAGAGTACGCACAG | 7.26 | 6.53 | 2.99 | 4.91 | 1.66 | 5.73 | 6.66 | 6.04 | 3.07 | 4.95 |
| AATACACGGTCACTAGGCCAGAGTAGGTACGAAT | 0.614 | 1.45 | 1.32 | 0.203 | 0.449 | 0.827 | 2.67 | 1.74 | 0.885 | 1.15 |
| CGTACAAGGTCATAGGAGGTCAGTGAAGACAGAT | 7.48 | 7.5 | 5.3 | 6.46 | 1.33 | 6.18 | 6.47 | 6.66 | 3.17 | 5.29 |
| TCATATATGTAATACAGGTGAAAGTCGGCATCTA | 0.656 | 0.799 | 0.168 | 0.857 | 0.395 | 2.14 | 2.09 | 3.12 | 3.65 | 3.4 |
| GCTAGTTGGTCAGTAAAAGGTCTCACACCGGTCG | -0.182 | -0.0505 | -0.00726 | -0.0991 | -0.275 | 0.0782 | 0.203 | 0.834 | -0.473 | 0.379 |
| TTACCAAGGTGAAAGGTCGTTGATGCACGCCTTG | 3.49 | 3.43 | 0.252 | 2.79 | -0.555 | 5.38 | 9.01 | 7.94 | 6.67 | 8.46 |
| AGAACGAGGGCACGCTGAGTTGATATCAGAGTAG | 0.635 | 0.337 | -0.489 | -0.0642 | -0.77 | 2.02 | 2.14 | 1.79 | 0.489 | 1.22 |
| ATCTCTAGGTAACAGTTCAGTGAATCCCGAGGAT | 0.279 | 0.179 | 0.588 | 0.193 | 0.937 | 2.24 | 3.39 | 4.74 | 3.06 | 4.55 |
